Source: PubChem BioAssay
KCNQ2 inh – rat KCNQ2 potassium channel inhibitors, primary screen, cell-based, CHO-K1, FluxOR thallium flux, B-score; Potassium voltage-gated channel subfamily KQT member 2 (Rattus norvegicus), O88943; 20 min; active compounds read low; B-score at 10 µM; 310,000 compounds, 1.1% hits; AID 2156, 2009;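 active means fluorescence ratio B-score at most minus 3 library SDs, with starting brightness B-score within 2 library SDs, cut at about -5.5 in these data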
KCNQ2 pot – potentiators of rat KCNQ2 potassium channel; Potassium voltage-gated channel subfamily KQT member 2 (Rattus norvegicus), O88943; CHO-K1 KCNQ2, FluxOR thallium flux fluorescence; active compounds read high; B-score at 10 µM; 310,000 compounds, 0.54% hits;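 active means fluorescence ratio B-score at least 3 SD of library B-scores, with initial fluorescence B-score within 3 of them, cut at about 5.3 in these data; same plate scores as AID 2156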;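 further: B-score of peak minus minimum over baseline fluorescence ratio after K+ and Tl+ stimulus; positive B-score means potentiation of KCNQ2 with more thallium influx and brighter signal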
KCNQ2 block conf – rat KCNQ2 potassium channel inhibitors, confirmation, cell-based, thallium flux; activity change, negative = inhibition, % at 10 µM; shares compounds with KCNQ2 inh; KCNQ2-expressing cells, inhibition; active compounds read low; 1,000 compounds, 57% hits
KCNQ1 spec – human KCNQ1 channel inhibition, counter-screen for KCNQ2 inhibitor project, cell-based, FluxOR thallium flux; shares compounds with KCNQ2 inh; KCNQ1-expressing cells, FluxOR thallium flux fluorescence; active compounds read low; activity change, negative = inhibition, % at 10 µM; 1,000 compounds, 15% hits;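 active means activity change at least 3 SD of negative controls below their mean in both duplicate wells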;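 further: CHO cells stably transfected with KCNQ1 and depolarized by potassium stimulus; peak minus minimum fluorescence over baseline after thallium addition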
CHO parental ctr – thallium flux change in parental CHO cells, counter-screen for KCNQ2 inhibitor project; activity change, % at 10 µM; 1,000 compounds, 14% hits; shares compounds with KCNQ2 inh; active compounds read low
KCNQ2 patch conf – rat KCNQ2 channel inhibitors, confirmation, cell-based, automated patch clamp, single concentration | AID 588531, 2011 | calls only at 10 µM | KCNQ2-expressing cells, automated patch clamp current | shares compounds with KCNQ2 inh | 550 compounds, 49% hits
Kir21 conf inh – mouse Kir2.1 channel blockers, retest, confirmation, cell-based, FluxOR thallium flux, duplicate | shares compounds with KCNQ2 pot | Kir2.1-expressing cells, FluxOR thallium flux fluorescence; active compounds read low | Tl flux remaining, % of negative control (active compounds read low), % at 10 µM | 2,300 compounds, 41% hits | AID 2032, 2009;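 active means Primary-screen hit whose thallium flux fell at least 3 control SD below untreated wells in both duplicates, with normal baseline fluorescence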
Target sequence (P35561 whole entry, looked up): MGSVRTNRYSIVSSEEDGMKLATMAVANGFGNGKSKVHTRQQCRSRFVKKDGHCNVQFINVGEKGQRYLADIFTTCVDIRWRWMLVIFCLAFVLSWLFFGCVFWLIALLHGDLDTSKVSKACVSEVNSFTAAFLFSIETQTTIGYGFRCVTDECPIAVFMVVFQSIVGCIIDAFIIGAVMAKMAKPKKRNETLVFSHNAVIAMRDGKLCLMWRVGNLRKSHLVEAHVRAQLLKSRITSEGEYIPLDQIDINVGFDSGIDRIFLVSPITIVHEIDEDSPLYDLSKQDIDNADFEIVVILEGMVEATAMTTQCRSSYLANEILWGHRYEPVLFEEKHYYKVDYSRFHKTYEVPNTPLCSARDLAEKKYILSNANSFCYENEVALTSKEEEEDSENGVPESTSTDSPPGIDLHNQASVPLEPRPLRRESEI
HEK293 Tl flux – counter-screen for Kir2.1 inhibitors: effect in parental HEK293 cells. shares compounds with KCNQ2 pot. FluxOR thallium flux fluorescence; 0% = unstimulated blank wells. FluxOR signal as % of negative control (100 = no effect), % at 10 µM. 2,300 compounds, 19% hits. AID 2105;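 active means dye signal at least 3 control SD above or below untreated wells in both duplicates, raw fluorescence within 3, either direction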;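 further: percent is based on the flux ratio of peak minus minimum fluorescence over baseline F0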
CHO-K1 ctr – nonspecific thallium flux increase in parental CHO-K1, confirmation, counter-screen for KCNQ2 potentiator project, cell-based, FluxOR thallium flux, duplicate | 1,200 compounds, 43% hits | parental CHO-K1 cells, FluxOR thallium flux fluorescence; zero = vehicle mean+3SD, 100% = vehicle-minus-blank window | activity increase over 3SD of controls, % at 10 µM | shares compounds with KCNQ2 pot | AID 2282, 2010;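 active means signal rise of at least 3 SD above the untreated control mean, in both duplicate wells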;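 further: counter screen of KCNQ2 potentiator hits so any rise reflects channel-independent effects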
KCNQ1 sel pot – human KCNQ1 channel potentiation off-target, confirmation, selectivity assay for KCNQ2 potentiator project, cell-based, CHO, FluxOR thallium flux. shares compounds with KCNQ2 pot. CHO KCNQ1 stable, FluxOR thallium flux fluorescence; beyond 3SD, as % of vehicle-control signal. activation over 3SD threshold, % at 10 µM. 1,200 compounds, 28% hits;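 active means fluorescence ratio rise of at least 3 SD of vehicle wells above their mean, in both replicate wells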
KCNQ2 pot conf – rat KCNQ2 channel potentiators, confirmation, cell-based, CHO, FluxOR thallium flux, duplicate. potentiation, less the hit threshold, % at 10 µM. 1,200 compounds, 68% hits. shares compounds with KCNQ2 pot. CHO-KCNQ2 cells, FluxOR thallium flux fluorescence;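 active means fluorescence ratio rising 3 SD or more over the vehicle control mean in both replicates, plus primary screen hit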;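 further: peak minus minimum thallium fluorescence divided by baseline after K/Tl stimulus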
Kir2-1 sel – mouse Kir2.1 channel activation off-target, confirmation, selectivity assay for KCNQ2 potentiator project, cell-based, HEK293, FluxOR thallium flux; shares compounds with KCNQ2 pot; HEK293 Kir2.1, FluxOR thallium flux fluorescence; activity over 3SD threshold, % at 10 µM; 1,200 compounds, 2% hits; AID 2345, 2010;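 active means fluorescence ratio rise of at least 3 SD above the vehicle-control mean, seen in both replicates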
KCNQ2 W236L pot – potentiators of retigabine-insensitive KCNQ2 W236L, mechanism study for KCNQ2 potentiator project, cell-based, rat KCNQ2 W236L, CHO, automated patch clamp | shares compounds with KCNQ2 pot | automated patch clamp current | current increase over 3SD of negative controls (%), active compounds read high, % at 25 µM | 940 compounds, 10% hits | AID 2558, 2010;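 active means current increase at least 3 SD of the untreated controls above them in both duplicate recordings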
Numbers stand for hits; - = inactive; . = no result given; + = active, no number. The list is not random: actives were taken first. Their share in the collection is about 1.6%. Unless noted, how the calls were made is not given here.

SMILES | KCNQ2 inh | KCNQ2 pot | others
CCOc1cc2c(cc1OCC)-n1cccc1C(c1cccc([N+](=O)[O-])c1)NC2 (centres undefined) | - | -
Cc1ccc(-c2cc(-c3ccc(C)cc3)[n+](C)o2)cc1 | - | .
CN1C(C(=O)N2CCC3(CC2)OCCO3)=CC(c2ccc(F)cc2)=NS1(=O)=O | - | -
CC1C(OC(=O)CCC(=O)NC(C)(C)CO)O[C@H]2OC3(C)CC[C@H]4[C@H](C)CCC1C24OO3 (some centres undefined) | - | -
COc1ccc2c(c1)/C(=C/c1cnc[nH]1)C(=O)N2 | - | 6.81 | Kir21 conf inh=-;HEK293 Tl flux=-;CHO-K1 ctr=-;KCNQ1 sel pot=-;KCNQ2 pot conf=10.4;Kir2-1 sel=-;KCNQ2 W236L pot=-
CCCCn1c(=O)c(C(=O)NC(C)c2ccccc2)c(O)c2ccccc21 (centres undefined) | -11.8 | - | KCNQ2 block conf=-;KCNQ1 spec=-;CHO parental ctr=-
CN(C)[C@@H]1C(=O)C(C(N)=O)=C(O)[C@@]2(O)C(=O)C3=C(O)c4c(O)cccc4[C@@](C)(O)C3[C@H](O)C12 (some centres undefined) | - | .
c1ccc(-c2cc(-c3ccccc3)[n+](-c3ccccc3)c(-c3ccccc3)c2)cc1 | -12.8 | - | KCNQ2 block conf=-;KCNQ1 spec=-;CHO parental ctr=-;Kir21 conf inh=34.5%;HEK293 Tl flux=-
O=C1Nc2ccccc2/C1=C/c1cnc[nH]1 | - | -
O=C(Nc1cccc2ccccc12)c1nn(C23CC4CC(CC(C4)C2)C3)cc1Br | -7.99 | - | KCNQ2 block conf=-25.5%;KCNQ1 spec=-;CHO parental ctr=-;KCNQ2 patch conf=-
CCC(C)C(=O)N[C@@H](c1ccccc1)[C@@H](O)C(=O)O[C@H]1C[C@@]2(O)[C@@H](OC(=O)c3ccccc3)C3[C@](C)(C(=O)[C@H](OC(C)=O)C(=C1C)C2(C)C)[C@@H](O)C[C@H]1OC[C@@]31OC(C)=O (some centres undefined) | - | .
COc1ccc2c(C)c(CCC(=O)N3C[C@H]4C[C@@H](C3)c3cccc(=O)n3C4)c(=O)oc2c1 | - | .
FC(F)(F)c1ccc2c(c1)N(CCCN1CCN(CCCl)CC1)c1ccccc1S2 | -7.04 | - | KCNQ2 block conf=-32.5%;KCNQ1 spec=-;CHO parental ctr=-;KCNQ2 patch conf=-
N=c1sccn1Cc1ccccc1F | - | -
CN(C)CC1CCCCC1OC(=O)Cc1ccc(Cl)c([N+](=O)[O-])c1 (centres undefined) | - | .
CCOC(=O)C1(c2ccccc2)CCN(CC(=O)Nc2cccc3ccccc23)CC1 | - | .
O=P(O)(O)/C=C(\Cl)c1ccccc1 | - | .
O=C1CN(O)C(c2ccccc2Cl)=c2cc(Br)ccc2=N1 | - | -
CCOC(=O)c1cccc(-[n+]2c(-c3ccccc3)cc(-c3ccccc3)cc2-c2ccccc2)c1 | -7.3 | - | KCNQ2 block conf=-31.5%;KCNQ1 spec=-;CHO parental ctr=-;KCNQ2 patch conf=-;Kir21 conf inh=-;HEK293 Tl flux=-
Cc1cccc(CCNCc2cc3cccc(C)c3[nH]c2=O)c1 | - | - | Kir21 conf inh=52.0%;HEK293 Tl flux=-
CCC1(CC)C(=O)N(Cc2ccccc2)C(=O)N(Cc2ccccc2)C1=O | -8.19 | - | KCNQ2 block conf=-;KCNQ1 spec=-;CHO parental ctr=-
FC(F)(F)c1ccccc1CCN1CCNCC1 | - | .
CCOc1cc(C2NCc3ccccc3-n3cccc32)ccc1O (centres undefined) | - | .
CCN1C[C@]2(OC(=O)c3ccccc3NC(C)=O)CCC(OC)C34C5C[C@H]6C(OC)[C@]5(O)[C@](O)(C[C@@H]6OC)C(C[C@@H]32)[C@H]14 (some centres undefined) | - | -
Cc1ccc(N=C(/N=C(\N)N[N+](=O)[O-])Nc2ccc(C)cc2)cc1 | - | -
SMILES | KCNQ2 inh | KCNQ2 pot | others
Cc1nc2ccccc2c(=O)n1-c1cc([N+](=O)[O-])cc([N+](=O)[O-])c1 | - | -
O=c1ccc2cc(O[C@@H]3O[C@@H](CO)[C@H](O)[C@@H](O)[C@@H]3O)c(O)cc2o1 | - | .
Fc1ccc(CCNCc2ccc(Cl)c(Cl)c2)cc1 | - | . | Kir21 conf inh=24.5%;HEK293 Tl flux=-
Cc1ccc(NP(=O)(Nc2ccc(C)cc2)Oc2ccccc2)cc1 | -7.08 | - | KCNQ2 block conf=-31.0%;KCNQ1 spec=-;CHO parental ctr=-;KCNQ2 patch conf=+
O=C(COc1ccc2ccc(=O)oc2c1)N1CCC(C(=O)O)(c2ccccc2)CC1 | - | .
Cc1ccc(-c2cc(-c3ccc(C)cc3)[n+](-c3ccccc3)c(-c3ccc(C)cc3)c2)cc1 | -12.6 | - | KCNQ2 block conf=-;KCNQ1 spec=-;CHO parental ctr=-;Kir21 conf inh=11.5%;HEK293 Tl flux=-
CCc1ccc(CN2CCN(Cc3ccc(SC)cc3)CC2)cc1 | - | . | Kir21 conf inh=27.0%;HEK293 Tl flux=-
COc1ccc(-n2nc(C(=O)NCC(=O)N3CCC4(CC3)OCCO4)c3ccccc3c2=O)c(OC)c1 | - | .
O=C1NC(=O)C2(Cc3ccccc3N3CCCC32)C(=O)N1c1cccc(Cl)c1 (centres undefined) | - | .
CCN1C[C@]2(C)CC[C@H](OC)[C@]34C2[C@H](OC(C)=O)[C@@]2(OCO[C@@]25C[C@H](OC)[C@H]2C[C@]3(O)C5[C@H]2OC)[C@@H]14 | - | .
O=C(COc1ccc(Br)cc1)N1CCN(Cc2ccc3c(c2)OCO3)CC1 | - | .
CC(C)[N+]12CCC(CC1)C(C(O)(c1ccccc1)c1ccccc1)C2 (centres undefined) | - | -
Cc1ccc(Oc2cc(NN3CCCCC3)c([N+](=O)[O-])cc2[N+](=O)[O-])c([N+](=O)[O-])c1 | - | .
CN(C)C(=S)SSC(=S)N(C)C | -10.3 | - | KCNQ2 block conf=-;KCNQ1 spec=-;CHO parental ctr=-
